The values below come from PubChem BioAssay (NCATS).

The subject of assay [1] is Zika virus NS2B-NS3 protease. Nature of the assay: Primary screen GU AMC qHTS for Zika virus inhibitors (AID 1347154). Note: nearly all actives have a fitted effect of over 70% in size. Note: potency is the fitted concentration of half-maximal effect. In short, it runs like this: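 Unlinked Zika NS2B hydrophilic domain–NS3 protease complex at 25 nM in 10 mM Tris-HCl pH 8.0, 0.01% Tween 20, with an AMC peptide substrate. Fluorescence change (340/450 nm) over 15 min at room temperature, normalized to controls, fitted to 4-parameter Hill.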

Assay [2] deals with Zika virus NS2B-NS3 protease (unlinked complex). As to the kind of experiment: Primary screen GU Rhodamine qHTS for Zika virus inhibitors: Unlinked NS2B-NS3 protease assay (AID 1347159). Note: nearly all actives have a fitted effect of over 60% in size. Note: potency is the fitted concentration of half-maximal effect. The method, boiled down:
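Percent inhibition came from the 15-min rise in Rhodamine110 fluorescence (1.5 microM substrate, ~15% conversion), normalized to no-inhibitor and no-enzyme wells and Hill-fitted. Unlinked protease, 25 nM, pH 8.0 Tris buffer; compounds up to 114 microM, 15-min preincubation.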

For assay [3], the system named is Zika virus NS2B-NS3 protease (linked construct). Nature of the assay: Primary screen NINDS Rhodamine qHTS for Zika virus inhibitors (AID 1347160). Note: nearly all actives have a fitted effect of over 55% in size. Note: potency is the fitted concentration of half-maximal effect. In short, it runs like this:
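Rhodamine110-peptide cleavage (1.5 µM substrate) by 25 nM linked NS2B-NS3 enzyme at pH 8.0 (Tris, Tween 20), after 15 min RT preincubation with compounds; 15-min fluorescence change normalized to controls and Hill-fitted.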

Assay [4] can be described thus: Confirmatory screen NINDS Rhodamine qHTS for Zika virus inhibitors (AID 1347161). Note: potency is the fitted concentration of half-maximal effect; nearly all actives have a fitted effect of over 60% in size. The method, boiled down:
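qHTS dose-response: 25 nM linked protease, pH 8.0 Tris/Tween buffer, cpd titration, 15 min RT preinc, 1.5 microM Rhod110 peptide, 15 min reaction (~15% conversion), Ex480/Em540; 4-parameter Hill fit.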

For assay [5], the system named is Zika virus NS2B-NS3 protease (linked construct). As to the kind of experiment: 384 well plate NINDS Rhodamine confirmatory qHTS for Zika virus inhibitors (AID 1347164). Note: top concentration of the series differs between compounds; nearly all actives have a fitted effect of over 65% in size. The method, boiled down:
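Compounds are incubated about 15 minutes with linked protease (5, 30 or 60 nM final). Rhodamine 110-tagged Ac-LKRR substrate (10 microM final) is added and fluorescence measured after 25 minutes.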

Assay [6] can be described thus: Confirmatory screen GU Rhodamine qHTS for Zika virus inhibitors qHTS (AID 1347157). Note: potency is the fitted concentration of half-maximal effect; nearly all actives have a fitted effect of over 70% in size. In short, it runs like this:
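Compounds, tested up to 114 microM, were incubated for 15 minutes with 25 nM unlinked NS2B-NS3 protease at pH 8.0. Cleavage of 1.5 microM Rhodamine110 substrate was then followed by fluorescence for 15 minutes.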

Records with an inconclusive call do not appear. Calls of active or inactive are those of the source. Calls come from the whole dose curve; as a rule, active = well fitted curve in the direction sought with a large enough effect; inconclusive = small, poorly fitted or top-dose-only effect, or another doubt; inactive = no such curve, though single readings can be large; an effect the other way counts as inactive or inconclusive.

As to `O=C(NC1CCOCC1)c1ccc(-c2cc(-c3cn[nH]c3-c3ccccn3)ccn2)cc1`, the Potency entry in assay [1], in assay [2] and in assay [3] was “inactive” each time.
As to `CCn1c(C(=O)N(C2CC2)C2CC2)cc2c3c(ncn3C)c(Nc3cc(C)n(C)n3)nc21`, the Potency entry in assay [2] and in assay [3] was “inactive” throughout.
In the case of `O=C(Nc1ccccc1-c1cn2c(CN3CCNCC3)csc2n1)c1cnc2ccccc2n1`, the Potency entry in assay [1], in assay [2] and in assay [3] was “inactive” in each case.
Take `CC(C)C(=O)Nc1ncc(-c2cc(C(F)F)nn2-c2c(Cl)cccc2Cl)s1`: the Potency entry in assay [1], in assay [2] and in assay [3] was “inactive” throughout.
For the compound `COc1ccc(C2CC(c3ccccc3)=NN2c2ccc(S(N)(=O)=O)cc2)cc1` (stereo not given), the Potency entry in assay [1], in assay [2] and in assay [3] was “inactive” each time.
As to `CC(C)(C)Cn1c(N)nc2ccc(-c3[nH]c(C(C)(C)C)nc3-c3ccc(F)cc3)nc21`, the Potency in assay [1] is 10.8 µM (active). Besides, the Potency result in assay [2] and in assay [3] was “inactive” in each case.
As to `Cc1ccccc1C(C(=O)NC1CCCCC1)N(C(=O)Cn1ccnc1C)c1cccc(F)c1` (stereo not given), the Potency entry in assay [1], in assay [2] and in assay [3] was “inactive” throughout.
On to `CN(C)Cc1ccc(-c2nc3cccc4c3n2CCNC4=O)cc1`, for which the Potency entry in assay [2] and in assay [3] was “inactive” in each case.
As for `CS(=O)(=O)N(Cc1ccco1)CC(O)Cn1c2ccccc2c2ccccc21` (stereo not given), the Potency entry in assay [1], in assay [2] and in assay [3] was “inactive” each time.
On to `COc1cc(N2CCC(N3CCN(C)CC3)CC2)ccc1Nc1ncnc(Nc2ccccc2S(=O)(=O)C(C)C)n1`, for which the Potency entry in assay [1], in assay [2] and in assay [3] was “inactive” in each case.
As for `CC(C)[C@H](CO)Nc1nc(Nc2ccc(C(=O)O)c(Cl)c2)c2ncn(C(C)C)c2n1`, the Potency result in assay [1], in assay [2] and in assay [3] was “inactive” in each case.
Turning to `CN(C)c1cc(NC(=O)CNC(C)(C)C)c(O)c2c1C[C@@H]1C[C@H]3[C@H](N(C)C)C(=O)C(C(N)=O)=C(O)[C@@]3(O)C(=O)C1=C2O`, the Potency in assay [4] was 4.41 µM (active). Also, the Potency result in assay [5] is “inactive”.
In the case of `CO[C@H]1C=CO[C@@]2(C)Oc3c(C)c(O)c4c(O)c(c5c(c4c3C2=O)NC2(CCN(CC(C)C)CC2)N=5)=NC(=O)C(C)=CC=C[C@H](C)[C@H](O)[C@@H](C)[C@@H](O)[C@@H](C)[C@H](OC(C)=O)[C@H]1C`, the Potency entry in assay [1], in assay [2] and in assay [3] was “inactive” each time.
As to `CC(=O)N(C)C1(c2ccccc2)CCN(CCC[C@]2(c3ccc(Cl)c(Cl)c3)CCCN(C(=O)c3ccccc3)C2)CC1`, the Potency result in assay [1], in assay [2] and in assay [3] was “inactive” in each case.
Take `O=C(O)c1ccccc1C(=O)Nc1ccc(-c2ccccc2)cc1`: the Potency entry in assay [1], in assay [2] and in assay [3] was “inactive” in each case.
For `COc1ccc(Cc2ccc(NC(N)=O)cc2)cc1-c1cccc(Cl)c1`, the Potency result in assay [1], in assay [2] and in assay [3] was “inactive” each time.
In the case of `COc1ccc(C2Sc3ccccc3N(CCN(C)C)C(=O)C2OC(C)=O)cc1` (stereo not given), the Potency entry in assay [1], in assay [2] and in assay [3] was “inactive” each time.
As for `CC(C)(C)OC(=O)N[C@H]1CCCCCC=C[C@@H]2C[C@@]2(C(=O)NS(=O)(=O)C2CC2)NC(=O)[C@@H]2C[C@@H](OC(=O)N3Cc4cccc(F)c4C3)CN2C1=O`, the Potency in assay [6] was 49.4 µM (active); in assay [2], 35.5 µM (active); in assay [4], 49.4 µM (active). In assay [3], the Potency result was “inactive”.
`Cc1nc(N)sc1-c1ccnc(Nc2ccc(N3CCOCC3)cc2)n1`: the Potency result in assay [1], in assay [2] and in assay [3] was “inactive” in each case.
Regarding `COc1cc(Nc2ncc(F)c(Nc3ccc4c(n3)NC(=O)C(C)(C)O4)n2)cc(OC)c1OC`, the Potency result in assay [1] and in assay [3] was “inactive” in each case.
Consider `NC(=O)c1cccc(-c2cc(Nc3ccc(OC(F)(F)F)cc3)ncn2)c1`, for which the Potency entry in assay [1], in assay [2] and in assay [3] was “inactive” in each case.
With `CN1CCN(CCOc2cc(OC3CCOCC3)c3c(Nc4c(Cl)ccc5c4OCO5)ncnc3c2)CC1`, the Potency result in assay [1], in assay [2] and in assay [3] was “inactive” throughout.
On to `CNC(=O)c1ccc2cc(C3(O)CCn4cncc43)ccc2c1` (stereo not given), for which the Potency entry in assay [1], in assay [2] and in assay [3] was “inactive” in each case.
As for `COc1ccc2c(Oc3ccc(NC(=O)c4c(C)n(CC(C)(C)O)n(-c5ccccc5)c4=O)nc3)ccnc2c1`, the Potency result in assay [1], in assay [2] and in assay [3] was “inactive” in each case.
As for `CCOC(=O)C1=C(N)Oc2ccc(Br)cc2C1C(C#N)C(=O)OCC` (stereo not given), the Potency entry in assay [1] and in assay [3] was “inactive” each time.
`Cn1c(N2CCCCS2(=O)=O)nc(C(=O)NCc2ccc(F)cc2)c(O)c1=O`: the Potency entry in assay [1], in assay [2] and in assay [3] was “inactive” in each case.
On to `Cc1c(NC(=O)c2ccc(C(C)(C)C)cc2)cccc1-c1cn(C)c(=O)c(Nc2ccc(C(=O)N3CCOCC3)cc2)n1`, for which the Potency entry in assay [2] and in assay [3] was “inactive” each time.
On to `O=C(O)C(O)Cc1ccc(O)c(O)c1` (stereo not given), for which the Potency in assay [3] is 3.49 µM (active).
For the compound `O=C(NCc1ccccc1)c1csc(Nc2ccncn2)n1`, the Potency result in assay [1], in assay [2] and in assay [3] was “inactive” throughout.
Regarding `Cc1cccc(Nc2nc(-c3ccncc3)cs2)c1`, the Potency entry in assay [1], in assay [2] and in assay [3] was “inactive” each time.
For the compound `COCCOC(=O)C1=C(C)NC2=C(C(=O)CC(c3ccccc3OC)C2)C1c1cccc(O)c1` (stereo not given), the Potency result in assay [2] and in assay [3] was “inactive” throughout.
`CN(C[C@@H]1COCCO1)S(=O)(=O)Nc1ccc2ccc3ncc(-c4cnn(C)c4)cc3c(=O)c2c1`: the Potency entry in assay [1], in assay [2] and in assay [3] was “inactive” each time.
As to `NC(=O)c1cnc(-c2ccc(C3(N)CCC3)cc2)c(-c2ccccc2)c1`, the Potency entry in assay [1], in assay [2] and in assay [3] was “inactive” in each case.
As for `CC(C)(C)NC(=O)Nc1cccc(Nc2ncc(F)c(NC(C)(C)CO)n2)c1`, the Potency result in assay [1], in assay [2] and in assay [3] was “inactive” each time.
On to `COCCOc1nc(-c2ccc(Cl)c(Cl)c2)n(-c2ccc(NC(=O)CCl)cc2)n1`, for which the Potency entry in assay [1], in assay [2] and in assay [3] was “inactive” throughout.
`COc1cc2ncnc(-n3nc(-c4ccccn4)nc3N)c2cc1OC`: the Potency entry in assay [1], in assay [2] and in assay [3] was “inactive” throughout.
With `O=C(O)CCc1nc(-c2ccccc2)c(-c2ccccc2)o1`, the Potency entry in assay [1] and in assay [3] was “inactive” throughout.
Regarding `O=c1cc(CN2CCOCC2)occ1OCCCCCSc1ccnc2cc(C(F)(F)F)ccc12`, the Potency entry in assay [1], in assay [2] and in assay [3] was “inactive” each time.
